Screens as filed in PubChem.
PP5 primary – PP5 phosphatase inhibitors, primary screen, biochemical, fluorescence; purified PP5c, OMFP substrate fluorescence; Serine/threonine-protein phosphatase 5 (Homo sapiens), P53041; inhibition, % at 6.7 µM; 320,000 compounds, 0.18% hits;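 active means inhibition above the campaign's mean inhibition across all tested compounds plus 3 SD, cut at about 9.5% in these data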;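 further: 0% = DMSO only and 100% = 100 µM cantharidin control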
IDE act – human IDE activators in live cells, primary screen, fluorescence polarization, HEK cells, FAbeta-B substrate | Insulin-degrading enzyme (Homo sapiens), P14735 | FAbeta-B cleavage; 0% vehicle, 100% cell-free pure enzyme wells | activation, % at 5.96 µM | 340,000 compounds, 0.073% hits | AID 493087, 2011;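 active means activation above the mean of all tested compounds plus 3 SD, set per screening campaign, cut at about 17% in these data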
SKKanGAS inh – S. pyogenes SKKanGAS growth inhibitors in kanamycin, primary screen, streptokinase expression inhibitor project, SKKanGAS strain, BacTiter-Glo luminescence | inhibition, % at 7.5 µM | 300,000 compounds, 1.3% hits | 6 h | AID 1662, 2009;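 active means mean replicate score, as percent of positive control median, at least 50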;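 further: strain carries kanamycin resistance gene driven by streptokinase promoter and grows in 40 µg/ml kanamycin; loss of luminescence reflects streptokinase promoter inhibition or plain growth inhibition; 0% = median of DMSO wells and 100% = positive control at its reference dose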
IDE inh – human IDE inhibitors in live cells, primary screen, fluorescence polarization, HEK cells, FAbetaB substrate. Insulin-degrading enzyme (Homo sapiens), P14735. FAbetaB cleavage. inhibition, % at 5.59 µM. 320,000 compounds, 0.41% hits. AID 434962, 2010;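 active means percent inhibition above the average of all tested compounds plus 3 SD, set per screening campaign, cut at about 16% in these data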;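 further: IDE supplied by intact live HEK cells; FP after avidin binding of uncleaved biotin substrate so inhibition keeps polarization high; 0% = DMSO wells and 100% = 60 µM reference IDE inhibitor Ii1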
Exocytosis inh – LAMP-1 surface exposure blockers, TALL-104 cells – cell-based, flow cytometry, MLPCN library, primary screen | TALL-104 LAMP-1 surface exposure; cells stimulated with thapsigargin and PMA | inhibition, % at 10 µM | 360,000 compounds, 0.66% hits;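 active means inhibition above about 55%, limit read from the data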
PP1 inh – PP1-alpha phosphatase inhibitors, primary screen, counter-screen for PP5 inhibitor project, biochemical, fluorescence, OMFP substrate, single point. Serine/threonine-protein phosphatase PP1-alpha catalytic subunit (Homo sapiens), P62136. purified PP1alpha. 320,000 compounds, 0.9% hits. inhibition, % at 6.7 µM;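 active means inhibition above the mean inhibition of all tested compounds plus 3 SD, computed separately for each screening campaign, cut at about 15% in these data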
Target sequence (P62136 whole entry, looked up): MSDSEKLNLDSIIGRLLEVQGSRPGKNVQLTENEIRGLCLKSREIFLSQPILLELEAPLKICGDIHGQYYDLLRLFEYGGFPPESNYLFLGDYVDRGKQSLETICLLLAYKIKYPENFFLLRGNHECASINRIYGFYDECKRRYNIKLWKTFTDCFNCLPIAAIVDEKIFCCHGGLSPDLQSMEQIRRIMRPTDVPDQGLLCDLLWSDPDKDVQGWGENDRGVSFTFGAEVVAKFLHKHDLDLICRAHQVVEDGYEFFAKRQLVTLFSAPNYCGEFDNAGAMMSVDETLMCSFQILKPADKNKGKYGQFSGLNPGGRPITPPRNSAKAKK
Granule exo CP1 – inhibitors of lytic granule exocytosis, confirmation, TALL-104 cells, flow cytometry, Cherry Pick01; shares compounds with Exocytosis inh; LAMP-1 externalization; stimulated with PMA plus thapsigargin; inhibition, % at 10 µM; 1,500 compounds, 11% hits; in the data active means inhibition above about 60%;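 further: 0% = stimulated vehicle wells and 100% = unstimulated wells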
Active calls of the source: *; . = not tested or not shown. A selection: hits, their analogues and other compounds. The true share with any hit is near 2.8%.

SMILES | PP5 primary | IDE act | SKKanGAS inh | IDE inh | Exocytosis inh | PP1 inh | Granule exo CP1
COc1cc(Sc2ccc(C)cc2)c(OC)cc1N | 2 | -1 | 16 | -4 | 94* | 5 | -12
Cc1c(Cl)cccc1NC(=O)[C@@H](NC(=O)c1ccccc1Cl)C(C)C | 2 | -2 | 11 | 4 | -1 | -5 | .
COc1ccc(CC(CN)c2ccccc2)cc1 (stereo not given) | 3 | -5 | -2 | 0 | 58* | 9 | -8
Cc1ccccc1C(=O)c1cccn1CC(=O)NC(C)c1ccc2c(c1)OCCO2 (stereo not given) | 1 | -3 | -3 | 8 | -1 | -8 | .
Cc1cccc(S(=O)(=O)Nc2ccc(S(=O)(=O)Nc3nccs3)cc2)c1 | . | 8 | . | -3 | 61* | . | -16
CCOc1ccc(/C=C/C(=O)c2cc(Br)ccc(=O)c2O)cc1 | 0 | -4 | . | 0 | 3 | 14 | .
OCCC1CN(CCCc2ccccc2)CCN1CCc1ccccc1 (stereo not given) | 2 | 3 | 0 | 7 | 61* | 3 | -4
Oc1c(I)cc(I)c2cccnc12 | -1 | 7 | 92* | 5 | 74* | 3 | -14
Cc1c(N)c(C(C)(C)C)cc(C(C)(C)C)c1[N+](=O)[O-] | 2 | -2 | 2 | -3 | -7 | 2 | .
Cc1cc(N2C(=O)C(O)=C(C(=O)c3cccs3)C2c2ccccc2)no1 (stereo not given) | 0 | 7 | 5 | 2 | 0 | -1 | .
CN(CC(=O)NCCCc1ccccc1)Cc1ccc(Br)cc1 | 2 | 0 | 5 | 5 | 23 | -1 | .
COc1ccc(S(=O)(=O)N2CCN(C(=O)CCSc3ccccc3)CC2)cc1 | 2 | 1 | . | 2 | 102* | -2 | -4
COC(=O)C1CCN(CCCOc2ccc(CN3CCN(c4ccc([N+](=O)[O-])cc4)CC3)cc2)CC1 | 2 | -1 | 1 | 6 | 84* | -2 | -10
CCOC(=O)c1cnc(-c2ccccc2O)nc1Cl | -5 | 1 | 6 | 5 | -2 | -5 | .
CCCS(=O)(=O)NC(=O)C1(C)CCN(C(=O)COc2ccc(Cl)cc2Cl)C1 (stereo not given) | . | . | . | . | 61* | . | -3
C=CCn1c2ccccc2c2nnc(SCCCn3c(=O)[nH]c4ccccc43)nc21 | . | -7 | . | . | 67* | . | 12
CCC(=O)N1CCN(c2ccnc3cc(Cl)ccc23)CC1 | -1 | -20 | 15 | 4 | -6 | -4 | .
CCOc1cccc(/C=C(/C#N)c2nc3ccccc3[nH]2)c1OCC(=O)O | -1 | 2 | -3 | -19 | 2 | -1 | .
C/C(=N\Nc1cc(-c2ccccc2)nc(-c2ccc(Br)cc2)n1)c1cccc(N)c1 | 3 | 9 | . | 0 | -1 | -1 | .
CC1(C)CC(=O)C=C(c2ccc(COC(=O)c3cccc(C(F)(F)F)c3)cc2)C1=O | . | . | . | . | 1 | . | .
N#Cc1ccc(CSc2ccccn2)c(Cl)c1 | 1 | 0 | 6 | 6 | 81* | -1 | -4
Cc1ccc(C(=O)OCC(=O)N(Cc2ccccc2)C(C)C)cc1C | . | 3 | . | 1 | -1 | . | .
O=C(CN1CCC(NC(=O)c2ccco2)CC1)Nc1ccccc1[N+](=O)[O-] | 0 | . | 2 | -3 | . | 0 | .
O=C(CCC(=O)N1CCCCC1)Nc1nnc(C2CCCCC2)s1 | -2 | 3 | -4 | 0 | 2 | -4 | .
COc1ccc(-c2cn[nH]c2-c2ccc(OCc3ccccc3)cc2O)cc1OC | 4 | 7 | 12 | -2 | 64* | 0 | -4
SMILES | PP5 primary | IDE act | SKKanGAS inh | IDE inh | Exocytosis inh | PP1 inh | Granule exo CP1
Cc1cc(C)c2sc(N(CCCN(C)C)C(=O)c3ccc(S(=O)(=O)N4CCc5ccccc5C4)cc3)nc2c1 | 5 | 10 | 10 | -5 | 56* | 8 | 63*
CC(=O)c1c(C)oc2c1cc(O)c1ccccc12 | -2 | 4 | -1 | -4 | 89* | -4 | -13
COc1ccccc1NC(=O)NNC(=O)CCc1ccccc1 | 0 | -1 | -5 | 1 | -2 | -1 | .
O=CNc1cc(-c2ccsc2)cn2c(-c3ccccc3)cnc12 | . | . | . | . | 71* | . | 82*
CC(C)(C)S(=O)N1Cc2cc(C(=O)N[C@@H]3CCN(Cc4ccccc4)C3)nc(-c3cccc(-c4cc5ccccc5o4)c3)c2[C@@H]1CCO (stereo not given in full) | . | . | . | . | 63* | . | 19
O=C(/C(=C/O)N=Nc1cccc(C(F)(F)F)c1)c1ccccc1 | -3 | 8 | -3 | -6 | -3 | 1 | .
O=c1oc2ccccc2c2c1nc(C(F)(F)F)n2-c1ccccc1 | 0 | 1 | -5 | -3 | 67* | -7 | -3
COc1ccccc1NS(=O)(=O)c1ccc(C(=O)NCC(c2cccs2)N2CCOCC2)cc1 (stereo not given) | . | 1 | . | 6 | -1 | . | .
CCCCn1nnnc1C(c1ccnc2ccccc12)N1CCN(C/C=C/c2ccccc2)CC1 (stereo not given) | . | . | . | . | -6 | . | .
CC1(C(=O)NS(=O)(=O)c2ccc(Cl)cc2)CCN1C(=O)Cc1ccsc1 (stereo not given) | . | . | . | . | 78* | . | -14
O=[N+]([O-])c1ccc2nc(/C=C/c3ccc(Cl)cc3)[nH]c2c1 | 4 | 1 | 3 | 7 | 91* | 5 | 88*
O=C(NCCC(=O)N1CCN(C(=O)c2ccco2)CC1)c1ccc(Br)cc1 | 0 | -5 | 2 | 7 | -12 | -3 | .
CCOC(=O)C1(CCOc2ccccc2)CCN(Cc2cc(OC)c(O)c(OC)c2)CC1 | 1 | 0 | 3 | -1 | 77* | -1 | 10
COC(=O)c1ccc(OCC(O)CN2CCc3cc(OC)c(OC)cc3C2c2ccccc2)cc1 (stereo not given) | 3 | 1 | 9 | -1 | 74* | 2 | -12
Cc1ccc(S(=O)(=O)N(C)C)cc1NC(=O)C(C)OC(=O)C1CCC1 (stereo not given) | . | -2 | . | 2 | -2 | . | .
COc1ccc(-c2cn[nH]c2-c2ccc(OCc3ccc(F)cc3)cc2O)cc1OC | 4 | 10 | 31 | 4 | 19 | 4 | .
CCOC(=O)c1nnc(-c2ccccc2)nc1Sc1c(Cl)cccc1Cl | 2 | 3 | 26 | -2 | 96* | 0 | 57
CCOC(=O)C1(CCOc2ccccc2)CCN(Cc2ccc(O)c(OCC)c2)CC1 | -1 | 3 | -4 | -6 | 81* | -1 | -3
COc1ccc(CN2CCN(c3ncnc4scc(-c5ccc(F)cc5)c34)CC2)cc1 | 6 | 4 | -6 | 6 | 60* | 2 | 1
O=C(CN1CCN(C(c2ccccc2)c2ccccc2)CC1)N1CCN(c2ccccc2)CC1 | 4 | . | 22 | 0 | 71* | 2 | -1
